Measurements from PubChem BioAssay (NCATS).
Records with an inconclusive call do not appear. Values without a mark were called inactive. Activity calls are given as the source filed them. Calls come from the whole dose curve; as a rule, active = well fitted inhibition curve with a large enough effect; inconclusive = small, poorly fitted or top-dose-only effect; inactive = flat fitted curve, though single readings scatter.

Assay: P-glycoprotein substrates identified in KB-8-5-11 adenocarcinoma cell line, qHTS therapeutic library screen (AID 1346987); note: nearly all actives have a fitted effect of over 65% in size
Conditions: KB-8-5-11 (P-gp overexpressing) viability, CellTiter-Glo, 72 h; series mostly up to 44.5 µM; activity change, negative = cytotoxicity: at the top concentration
How it was run: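 Luminescence from CellTiter-Glo, read 5 min after addition, quantified survival of KB-8-5-11 (P-gp-overexpressing) cells exposed to compounds for 72 h. AC50 was derived from concentration-response curves.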
% is set by controls: 0 for no effect and ±100 for the full control effect; potency is the fitted concentration of half-maximal effect.

Row | SMILES | activity change, negative = cytotoxicity | Potency | outcome
1 | CC1OC2OC(=O)C3(C)CC4=C(CO)C5=C(CC(=O)C4(C)C(C1=O)C23)C(C)(C)OC(=O)C5 (stereo unspecified) | -11% [at 17.3 µM] |  | 
2 | Cc1[nH]c2ccccc2c1C1=C(NCCc2ccc(F)cc2)C(=O)N(C)C1=O |  | 16.4 µM (active) | 
3 | COc1cc(O)cc(C)c1C(=O)O[C@H]1[C@@H](OC(C)=O)[C@H](n2ccc(=O)[nH]c2=O)O[C@@H]1CO |  |  | inactive [at 17.3 µM]
4 | CC(=O)O[C@@H](CO[C@@H]1O[C@H](CO)[C@H](O)[C@H](O)[C@H]1O)[C@]1(C)C=C2CC[C@@H]3C(C)(C)[C@@H](O)CC[C@@]3(C)[C@@H]2CC1 | 3.01% [at 17.3 µM] |  | 
5 | CCCCc1nc2cc(/C=C/C(=O)NO)ccc2n1CCN(CC)CC |  | 3.26 µM (active) | 
6 | COC(=O)N1CCC(n2ncc3c(N4CCOCC4)nc(-c4ccc(NC(=O)Nc5ccc(CO)cc5)cc4)nc32)CC1 |  | 2.59 µM (active) | 
7 | C=C1CC2C(C)(CCC(=O)O)C(C(C)(C)O)CCC2(C)C2C(=O)OC(C)(C(=O)OC)C(=O)C12C (stereo unspecified) |  |  | inactive [at 17.3 µM]
8 | CC1(C)CC[C@]2(C(=O)O[C@@H]3O[C@H](CO)[C@@H](O)[C@H](O)[C@H]3O)CC[C@]3(C)C(=CCC4[C@@]5(C)C[C@@H](O)[C@H](O)[C@](C)(C(=O)O)C5CC[C@]43C)C2C1O (stereo partly specified) | -2.37% [at 17.3 µM] |  | 
9 | Cn1c(=O)cc(N2CCCC(N)C2)n(Cc2cc(F)ccc2C#N)c1=O (stereo unspecified) | 3.03% |  | 
10 | COC1/C=C/C(C)(O)C(SCC(N)C(=O)O)CC(=O)OC(C)C(C)CC/C=C/1C (stereo unspecified) | 6.14% [at 17.3 µM] |  | 
11 | C=C1C[C@]23C[C@H]1CC[C@H]2[C@@]12CC[C@H](O)[C@@](C)(C(=O)O1)[C@H]2[C@@H]3C(=O)O | 5% |  | 
